From PubChem
Only some compounds are listed: those with a hit (about 7.5% of all), similar ones and a draw of the others.
NPC1 prom act – qHTS Assay for NPC1 Promoter Activators | Huh7 NPC1 promoter luciferase reporter, 24 h | Potency, µM (series often up to 9.22 µM), inactives show at the top dose activation, actives largely listed as activators | actives 2.4% (n = 320,000); note: % of control where 0% means no effect; nearly all actives have a fitted effect of over 60% in size
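Quantitative HTS used a cell-based reporter: Huh7 cells stably bearing the NPC1 promoter upstream of luciferase were treated with compounds for 24 h, and promoter activation was read as luminescence.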
Rab9 promoter act – qHTS Assay for Rab9 Promoter Activators; Potency, µM (highest dose often 9.22 µM), inactives show top-dose activation, negative = inhibition, most hits filed as activators; actives 2.8% (n = 320,000); Huh7 Rab9 promoter-luciferase reporter, luminescence, 24 h; AID 485297, 2010; note: % of control where 0% means no effect; nearly all actives have a fitted effect of over 60% in size
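Huh7 cells stably carrying a Rab9 promoter-luciferase reporter, 1500 cells per well in OP-MEM I with 10% FBS, treated with compound 24 hours at 37C. Luciferase activity read by luminescence after 10 minutes with Amplite reagent.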
ELG1 genotoxic – qHTS screen for small molecules that induce genotoxicity in human embryonic kidney (HEK293T) cells expressing luciferase-tagged ELG1; actives 1.3% (n = 330,000); Potency, µM (top dose mostly 46 µM), for the others: at the highest dose activity change, positive = activation, usual class: activators; HEK293T ELG1-luciferase reporter, luminescence, 16 h; note: % of control where 0% means no effect; nearly all actives have a fitted effect of over 60% in size
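Step 1: seed 2,000 HEK293T ELG1-luciferase cells per well. Step 2: add compound or DMSO, incubate 16 hr at 37 °C. Step 3: ONE-Glo, 30 min at room temperature, read luminescence.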
KinaseGlo FLuc – Counterscreen for Luciferase (Kinase-Glo TM) Inhibition; Kinase-Glo luciferase, ATP luminescence, 8 min; actives 0.28% (n = 200,000); AID 1379, 2008; Potency, µM (series often up to 38.3 µM), for inactives: at the highest dose activity change, negative = inhibition, actives largely listed as inhibitors; note: % is set by controls: 0 for no effect and ±100 for the full control effect; nearly all actives have a fitted effect of over 60% in size
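Compounds were added to a substrate mix at pH 7.2 (50 mM imidazole, 10 uM ATP, within the enzyme's linear range), followed by Kinase-Glo detection reagent; luminescence was measured after 8 minutes at ambient temperature.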
FLuc counter – qHTS profiling assay for firefly luciferase inhibitor/activator using purifed enzyme and Km concentrations of substrates (counterscreen for miR-21 project) | purified FLuc, Km substrates, luminescence inhibition | Potency, µM (doses to about 57.5 µM), for the others: at the top dose activity change, negative = inhibition, most hits filed as inhibitors | actives 6.9% (n = 360,000) | AID 588342, 2011;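 note: plate controls were vehicle for no effect and reference inhibitor for full effect; nearly all actives have a fitted effect of over 55% in size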
Target sequence (P08659 whole entry, looked up): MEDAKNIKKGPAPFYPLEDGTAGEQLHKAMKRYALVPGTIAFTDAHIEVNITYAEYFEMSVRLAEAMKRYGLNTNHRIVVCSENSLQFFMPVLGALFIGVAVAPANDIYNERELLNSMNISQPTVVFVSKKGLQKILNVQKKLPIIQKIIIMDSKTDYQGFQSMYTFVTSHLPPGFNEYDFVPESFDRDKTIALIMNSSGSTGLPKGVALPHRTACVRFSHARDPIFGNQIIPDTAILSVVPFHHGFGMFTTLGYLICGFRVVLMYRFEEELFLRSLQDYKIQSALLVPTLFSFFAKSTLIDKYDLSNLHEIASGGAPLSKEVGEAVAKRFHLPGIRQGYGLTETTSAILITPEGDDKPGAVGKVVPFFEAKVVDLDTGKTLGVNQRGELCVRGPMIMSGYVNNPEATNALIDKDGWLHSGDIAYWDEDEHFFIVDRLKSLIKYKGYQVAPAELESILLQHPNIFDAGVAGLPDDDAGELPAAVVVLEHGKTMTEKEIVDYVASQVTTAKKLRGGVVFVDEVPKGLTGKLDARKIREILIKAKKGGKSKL
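Purified P. pyralis luciferase (10nM final) with 10uM D-luciferin and 10uM ATP (Km levels) in 50mM Tris acetate pH 7.5, 10mM Mg acetate, 0.01% Tween-20, 0.05% BSA; qHTS 6-point titration, ~60 µM downward; luminescence read.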
SMN2 splice enh – qHTS Assay for Enhancers of SMN2 Splice Variant Expression. HEK293 SMN2-luciferase splicing reporter, luminescence, 30-36 h. Potency, µM (series often up to 46.1 µM), without a hit: top-dose activity change, positive = activation, usual class: activators. actives 2.8% (n = 210,000); note: % of control where 0% means no effect; nearly all actives have a fitted effect of over 55% in size
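HEK293 cells carry an SMN2 minigene-luciferase reporter in which exon 7 inclusion puts luciferase in frame. Cells were seeded at 2000 cells/well, attached for 10-12 hours, then exposed to compounds for 30-36 hours at 37C before ONE-Glo luminescence.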
Active calls of the source: *; u = inconclusive; x = not tested or not shown; [ ] = another dose, or the depositor's remark. Calls come from the whole dose curve; as a rule, active = well fitted curve in the direction sought with a large enough effect; inconclusive = small, poorly fitted or top-dose-only effect, or another doubt; inactive = no such curve, though single readings can be large; an effect the other way counts as inactive or inconclusive. Potency is the fitted concentration of half-maximal effect.

SMILES	NPC1 prom act	Rab9 promoter act	ELG1 genotoxic	KinaseGlo FLuc	FLuc counter	SMN2 splice enh
CCCN1CCN(CCCNC(=O)c2ccc(CS(=O)c3ccc(OC)cc3)o2)CC1 (stereo not given)	-5%	-3%	1%	x	1%	x
O=C(N/N=C/c1ccccc1[N+](=O)[O-])c1cccs1	u	2.5µM*	u	x	6.7µM*	x
COc1cc(/C=C(\C#N)c2nc3c(s2)CCCC3)ccc1O	u	u	11µM*	-7%	6µM*	22µM*
CCN(CC)c1ccc(/C=N/NC(=O)Nc2nonc2N)cc1	21%	19%	2%	-1%	13µM*	u
CCn1c(SC(C)C(=O)Nc2ccc3c(c2)OCCO3)nnc1C1CC1 (stereo not given)	0%	2%	0%	x	24µM*	x
Cc1ccc(C(=O)Nc2sc3c(c2C(=O)O)CCCCC3)o1	3.5µM*	3.5µM*	2%	7.9µM*	2.7µM*	13µM*
CCc1nn(CCCC(=O)NCc2ccc(OC)c(OC)c2)c(=O)c2cc3occc3n12	x	x	x	x	-11%	-10%
COc1ccccc1N(C(=O)c1ccco1)C(C(=O)NC1CCCC1)c1ccc(N2CCOCC2)cc1 (stereo not given)	0%	5%	4%	x	-3%	x
COC(=O)C1=C(O)/C(=C\c2ccc(CNC(=O)C(=O)Nc3ccc(C)cc3)o2)N=C1C	1%	0%	8%	2%	6.7µM*	-20%
O=C(Nc1ccc2c(c1)OCCO2)NC1CCCCC1	0.63µM*	0.56µM*	1.6µM*	-2%	3.8µM*	10µM*
Cc1ccc2oc(C(=O)Nc3ccc(S(=O)(=O)Nc4onc(C)c4C)cc3)c(C)c2c1	24%	u	u	x	7.6µM*	x
O=C(COC(=O)c1ccc[n+]([O-])c1)Nc1ccc([N+](=O)[O-])cc1Cl	x	x	2%	x	x	x
Clc1ccc(/C=C\c2nc(Cl)c(-c3ccc(Cl)cc3)c(Cl)n2)cc1	x	x	x	-4%[7.66 µM]	x	-4%[9.22 µM]
N#Cc1c(NCCN)nc(NCc2ccccc2)c2c1CCN(Cc1ccccc1)C2	10%	-2%	-24%	x	-4%	x
Cc1ccccc1C(=O)Nc1nnc(SCC(=O)NC2CC2)s1	2.5µM*	2.2µM*	u	x	8.5µM*	x
COc1ccc(OCCN2C(=O)c3ccccc3C2=O)c([N+](=O)[O-])c1	28%	u	u	x	27µM*	x
Cc1ccc(NC(=O)Cn2c(=O)oc3ccccc32)c(C)c1	-4%	6%	0%	x	-2%	x
O=[N+]([O-])c1cc(Cl)ccc1NCCNS(=O)(=O)c1ccccc1	2%	-3%	1%	-1%	27µM*	-20%
O=C(/C=C/c1ccc(F)cc1)c1ccccc1Br	-3%	-4%	-15%	1%	19µM*	-8%
CC(=O)Cn1nnc2sc(-c3ccccc3)cc2c1=O	u	u	u	-2%	u	14µM*
CCOc1ccccc1OCCCOc1ccc(C)cc1Br	4%	19%	11%	-3%	11µM*	2%
Cc1nc2ccccn2c1C(=O)NNC(=O)Nc1cccc(C(F)(F)F)c1	5%	1%	-17%	x	-3%	x
CCn1cc(Br)c(C(=O)Nc2ccc(F)c(Cl)c2)n1	2.2µM*	2.8µM*	u	0%	17µM*	11%
O=C(NCCc1ccc(Cl)cc1)C(=O)NCC(c1ccco1)S(=O)(=O)c1ccccc1 (stereo not given)	x	x	x	x	-6%	x
O=C(CCNC(=O)c1ccccc1Cl)Nc1nc(-c2ccc(F)cc2)cs1	-1%	2%	-2%	x	-17%	x
SMILES	NPC1 prom act	Rab9 promoter act	ELG1 genotoxic	KinaseGlo FLuc	FLuc counter	SMN2 splice enh
Cc1nc2sc(C(N)=O)c(N)c2c2c1CCCC2	u	10%	-18%	x	12µM*	x
CCOC(=O)Cc1csc(NC(=O)c2ccc(C)c(S(=O)(=O)N3CCOCC3)c2)n1	1%	-5%	-3%	x	u	x
COc1ccccc1CCNC(=O)C(=O)NCC(c1cccs1)S(=O)(=O)c1cccs1 (stereo not given)	x	x	x	x	-10%	x
CCC(=NCc1ccccc1)c1c(C(F)(F)F)[nH]n(-c2nc3ccccc3s2)c1=O	20%	3%	u	-1%	12µM*	-2%
COc1cccc(C(C(=O)NC2CCCC2)N(C(=O)c2ccco2)c2ccc(C(C)=O)cc2)c1OC (stereo not given)	1%	-2%	3%	x	-3%	x
COc1ccccc1C(=O)Nc1ccccc1N1CCN(S(C)(=O)=O)CC1	-1%	-1%	-10%	1%	2%	u
Cc1ccc(-c2nn(-c3ccccc3)cc2C=O)o1	9%	u	u	-2%	3µM*	10µM*
C=CCSc1n[nH]c(-c2ccc(OCCCC)cc2)n1	u	u	18µM*	1%	15µM*	u
Cc1ccc(C(=O)CSc2nsc(C)c2C#N)cc1	3.5µM*	3.2µM*	u	4%	11µM*	13µM*
Cn1c(=O)[nH]c(=O)c2c1nc(SCC(N)=O)n2Cc1cccc(Br)c1	2%	-8%	21µM*	x	1%	x
CC(C)COC(=O)c1ccc2c(c1O)C(=O)c1ccccc1C2=O	2µM*	3.2µM*	1.3µM*	-14%	1.3µM*	u
COc1ccccc1N1CCN(C(=O)/C=C/c2ccc3c(c2)OCO3)CC1	-3%	1%	-6%	-2%	-9%	-10%
Cc1ccc(Nc2ccc(N3CCN(C(=O)c4ccc([N+](=O)[O-])cc4Cl)CC3)nn2)cc1	x	x	x	x	-11%	x
Cc1snc(SCC(=O)c2ccc([N+](=O)[O-])cc2)c1C#N	u	u	11%	3%	u	u
O=C(Nc1sc2c(c1C(=O)O)CCCC2)c1ccc(F)cc1	28%	u	4%	x	15µM*	x
Cc1cccc(/C(N)=N/OC(=O)CCCc2ccccc2)c1	13%	9%	u	x	9.5µM*	x
COCCN1C(=O)/C(=C/c2ccc(N3CCCC3)cc2C)SC1=S	0%	20%	3%	-17%	4.8µM*	x
C/C(=N\Nc1nccnc1Cl)c1ccc(Cl)c(Cl)c1	18%	18%	7%	x	21µM*	x
CC(C)n1cnc2c(Nc3ccc(C(=O)O)cc3)nc(Cl)nc21	u	18%	u	x	12µM*	x
O=C1Nc2ccc(F)cc2C12OCCO2	4%	0%	0%	x	-1%	x
O=c1[nH]c(-c2ccccc2)nc2sc(-c3ccccc3)cc12	-11%	u	u	1%	u	u
Cc1c(Cl)cccc1NC(=O)c1ncn(-c2ccccc2)n1	x	x	x	x	-12%	4%
Cc1ccc(S(N)(=O)=O)cc1NC(=O)/C=C/c1ccc2c(c1)OCO2	-1%	3%	1%	0%	24µM*	-5%
